# Experimental data reported in PubChem BioAssay (NCATS).
# Records with an inconclusive call do not appear. Where a call stands in place of a potency, no number is given. Activity calls are given as the source filed them. Calls follow the shape of the dose curve; as a rule, active = well fitted activation curve with a large enough effect; inconclusive = small, poorly fitted or top-dose-only effect, or another doubt; inactive = no such curve, though single readings can be large or run the other way.
# Target: Rap guanine nucleotide exchange factor 3 (Homo sapiens) (UniProt O95398)
# Assay: Counterscreen qHTS for agonist of cAMP-regulated guanine nucleotide exchange factor 3 (EPAC1) (AID 1645889); also: nearly all actives have a fitted effect of over 40% in size
# Settings: EPAC1 Rap1B-BODIPY-GDP exchange, fluorescence; series mostly up to 154 µM
# Summary of the method: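 Rap1B–BODIPY-GDP (250 nM) with 50 uM GDP; compounds pin-transferred to 9.74 nM–152 uM final (activator) or from 7.32 nM upwards (inhibitor). Fluorescence Ex/Em 480/540 nm read at 5 and 30 min, then after adding cAMP or buffer, at room temperature.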
# Potency is read from the fitted curve at half-maximal effect.
Structure (SMILES),Potency,activation
O=C(CSc1nnc(-c2ccco2)c(-c2ccco2)n1)c1ccccc1,inactive,
Cc1cc(C(C)(C)C)cc(C)c1COC(=O)c1cccnc1,inactive,
O=c1oc2ccccc2n1Cc1ccccc1Cl,inactive,
Cc1ccc2nc(-c3cccc(Br)c3)c(Cc3ccccn3)n2c1,inactive,
CN(CC(=O)Nc1ccc(F)cc1)C(=O)COc1ccc(C(=O)c2ccccc2)cc1,inactive,
CCOC(=O)c1c(CC(C)C)csc1NC(=O)COC(=O)c1ccc(O)cc1,inactive,
O=C(O)c1ccc(COc2ccccc2/C=C2\NC(=O)N(Cc3ccc(F)cc3)C2=O)cc1,inactive,
CCCCn1c(=O)[nH]c(=O)c2c1nc(-c1ccccc1F)n2Cc1ccccc1OC,inactive,
CCN1CC=C2C(C#N)=C(N)C(C#N)(C#N)C(CCc3ccccc3)C2C1 (stereo not given),5.62 µM (active),
O=[N+]([O-])c1ccc(C=NNc2ccc(S(=O)(=O)O)cc2)cc1,,6.23% [at 30.8 µM] (inactive)
CCOC(=O)c1c(C)[nH]c(C(=O)C(C)OC(=O)c2ccc(NC(=O)CC#N)cc2)c1C (stereo not given),inactive,
Cc1ccc(C2CC(c3cccs3)=NN2C(=O)CSc2nc(=O)n3cc(C)ccc3n2)cc1 (stereo not given),inactive,
CC1(c2ccccc2)CC(C)(C)N2C(=O)C(=O)c3cccc1c32 (stereo not given),,21.7% [at 30.8 µM] (inactive)
COc1cccc(/C=C2/NC(=O)N(CC(=O)Nc3ccc(C)cc3)C2=O)c1OCc1cccc(C(=O)O)c1,inactive,
CCOC(=O)c1c(NC(=O)c2ccc(S(=O)(=O)N(C)CC3CCCO3)cc2)sc2c1CCN(C)C2 (stereo not given),inactive,
CCOC(=O)Cn1nc(C)c(NC(=O)COc2ccccc2[N+](=O)[O-])c1C,,2.17% [at 30.8 µM] (inactive)
NS(=O)(=O)c1ccc(N/N=C/c2ccc(C(=O)O)cc2)c([N+](=O)[O-])c1,inactive,
COc1ccc(/C=N/NC(=O)c2ccccc2O)cc1Cn1nnc2ccccc21,inactive,
O=C(c1ccc(-c2ccccc2Cl)o1)N1CCC1,,3.77% [at 30.8 µM] (inactive)
Fc1ccc2c(-c3cccc(C(F)(F)F)c3)c(-c3ccccc3)ncc2c1,inactive,

Structure (SMILES),Potency,activation
CCOC(=O)[C@H](C)N1[C@H](C)[C@H](c2ccccc2)Oc2ccc(Cl)cc2S1(=O)=O,,25.5% [at 30.8 µM] (inactive)
O=C(O)c1cc(NN=C2c3ccccc3-c3ccccc32)ccc1Cl,inactive,
CC(c1ccon1)N(C)Cc1cn(C)nc1-c1cccc(Cl)c1 (stereo not given),inactive,
CCCCCOC(=O)C1=C(C)Nc2nnnn2C1c1ccccc1Cl (stereo not given),,21.2% [at 30.8 µM] (inactive)
O=C(O)C1Nc2c(Cl)cc(Cl)c(Cl)c2C2C=CCC12 (stereo not given),inactive,
CCOC(=O)C1C(=O)C=C(c2ccc(C)cc2)CC1c1ccccc1 (stereo not given),,8.22% [at 30.8 µM] (inactive)
Cc1ccc(O)c(CNc2ccc(S(=O)(=O)Nc3nccs3)cc2)c1,,19.2% [at 30.8 µM] (inactive)
Cn1c(N)c(C(=O)COC(=O)Cc2ccc(Cl)c(Cl)c2)c(=O)n(C)c1=O,inactive,
CCN(CC)S(=O)(=O)c1ccc2[nH]c(=O)cc(C(=O)Nc3ccc(C)c(S(=O)(=O)N(CC)CC)c3)c2c1,inactive,
C[C@@H]1CCCCCCCCC(=O)OCCN1C(=O)OC(C)(C)C,inactive,
COc1ccc(NC(=O)c2cccnc2NCCc2ccccc2)cc1,inactive,
CCCCN(CCCC)Cc1cc(=O)oc2cc(OC)ccc12,inactive,
C=C1CC2C(=O)N(Cc3cc(OC)ccc3OC)C(C(=O)OCC)(C(=O)OCC)C1N2C(=O)OC(C)(C)C (stereo not given),inactive,
Fc1ccc2cnc(-c3ccccc3)c(-c3ccc(C(F)(F)F)cc3)c2c1,inactive,
CCOc1cc(/C=N/O)cc(Br)c1OCc1ccc(Cl)cc1,inactive,
O=C1c2ccccc2C(c2nnnn2Cc2ccccc2)N1CCc1c[nH]c2ccccc12 (stereo not given),inactive,
Cn1c2ccccc2c2cc(/C=N/NC(=O)c3cc(O)cc(O)c3)ccc21,inactive,
CC1=NN(c2nc(-c3ccccc3)cs2)C(=O)C1,inactive,
COC1OC(c2ccccc2)=C(c2cnc(N)nc2)c2ccc(F)cc21 (stereo not given),,11.3% [at 30.8 µM] (inactive)
O=C(O)CN1C(=O)/C(=C\c2cc(Br)ccc2OCc2ccccc2Cl)SC1=S,inactive,
